Casp6 inh: inhibitors of human caspase-6. purified caspase-6, Z-VEID-R110 cleavage fluorescence. inhibition, % at 12.5 µM. actives 0.53% (n = 350,000);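 active = mean inhibition across replicates at least about 35%, with every replicate also reaching that limit, limit read from the data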;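 note: 0% = median of neutral control wells and 100% = no fluorescence left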
Target sequence (P55212 24-179 limits assumed): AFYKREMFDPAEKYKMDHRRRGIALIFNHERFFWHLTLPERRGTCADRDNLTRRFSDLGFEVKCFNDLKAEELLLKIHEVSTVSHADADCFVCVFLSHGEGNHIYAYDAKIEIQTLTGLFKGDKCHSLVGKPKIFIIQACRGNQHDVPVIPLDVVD
Target sequence (P55212 194-293 limits assumed): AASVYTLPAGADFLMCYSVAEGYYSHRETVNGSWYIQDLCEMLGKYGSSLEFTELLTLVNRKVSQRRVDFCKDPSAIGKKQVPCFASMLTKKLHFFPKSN
PfHsp90 yeast 2: reduces growth (ATP signal) of yeast expressing P. falciparum Hsp90 | S. cerevisiae expressing PfHsp90, BacTiter-Glo ATP, 48 h; yeast lacking PDR1 and PDR3 efflux regulators | inhibition, % at 9.4 µM | actives 0.32% (n = 310,000) | AID 504621;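 active = every replicate shows inhibition above about 80%, whatever the replicate mean, limit read from the data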;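 note: 0% = DMSO neutral controls and 100% = 20 µM radicicol positive controls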
SIRT5 inh: sirtuin-5 (human) deacylase inhibition. Q9NXA8. Purified SirT5, succinyl-peptide AMC, trypsin-coupled fluorescence. inhibition, % at 15 µM. actives 1.1% (n = 330,000). AID 652115; in the data active = inhibition above about 15%
Target sequence (Q9NXA8 whole entry, looked up): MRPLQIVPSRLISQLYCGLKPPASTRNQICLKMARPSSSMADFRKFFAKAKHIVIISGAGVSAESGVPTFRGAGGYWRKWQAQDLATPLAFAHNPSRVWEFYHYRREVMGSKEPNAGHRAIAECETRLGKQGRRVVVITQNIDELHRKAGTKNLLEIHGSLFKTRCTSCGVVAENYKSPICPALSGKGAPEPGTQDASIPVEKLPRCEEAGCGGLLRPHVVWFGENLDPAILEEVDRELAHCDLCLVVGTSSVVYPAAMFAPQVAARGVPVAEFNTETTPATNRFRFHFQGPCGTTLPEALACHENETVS
NSD2 HMT inh: inhibitors of human histone methyltransferase NSD2. NSD2 peptide methylation, AlphaScreen, 120 min. inhibition, % at 12.5 µM. actives 0.54% (n = 310,000); in the data active = inhibition above about 50%
ARNT-TACC3 inh: disruptors of human ARNT/TACC3 interaction; Q9Y6A5; AlphaScreen His-ARNT PAS-B/GST-TACC3 binding, luminescence; TACC3 fragment carries E629A point mutation; inhibition, % at 9.99 µM; actives 0.66% (n = 390,000); AID 623870;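 active = mean inhibition of replicates at least 50% and at least half of replicates each reaching 50%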;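 note: 0% = complete ARNT plus TACC3 wells and 100% = ARNT alone without TACC3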
Numbers without * were called inactive; / = no result shown. In the library only some 2.1% were active in any assay of this set; here they are far more common.

SMILES | Casp6 inh | PfHsp90 yeast 2 | SIRT5 inh | NSD2 HMT inh | ARNT-TACC3 inh
O=C(C[C@H]1C=C[C@H](NC(=O)c2ccccc2)[C@@H](CO)O1)NCCc1ccncc1 | -4.7 | / | 7.0 | / | -41.3
C[C@@H]1CN([C@H](C)CO)C(=O)c2cc(NC(=O)CCC(F)(F)F)ccc2O[C@@H](C)CCCCO[C@@H]1CN(C)S(=O)(=O)c1cccs1 | 5.4 | / | 7.5 | / | -8.1
COc1cc(/C=C2/C(=O)NN(c3ccc(F)cc3)C2=O)cc(Cl)c1O | 13.9 | 14.8 | -2.6 | 25.8 | 1.4
Cc1ccccc1NS(=O)(=O)c1ccc(C(=O)NCC2CCCO2)cc1 (centres undefined) | -5.6 | / | 19.3* | 0.9 | -4.7
COc1ccc(C#Cc2ccc([C@@H]3[C@@H](CO)N4C(=O)CN(C(=O)c5cccnc5)C[C@@H]34)cc2)cc1 | -1.2 | / | 1.1 | / | /
C[C@@H]1CCCCO[C@@H](CN(C)Cc2ccc(Cl)c(Cl)c2)[C@H](C)CN([C@@H](C)CO)C(=O)c2cc(NC(=O)Nc3cccc4ccccc34)ccc2O1 | -2.3 | / | -4.5 | / | -0.8
O=C(Nc1nc(-c2ccccn2)cs1)c1cccc(-n2cnnn2)c1 | 0.5 | -10.1 | 1.5 | / | 70.5*
C/C=C/c1ccc([C@@H]2[C@H](CO)N(Cc3ccccn3)[C@H]2CNC(=O)CC)cc1 | / | / | -6.1 | / | 30.0*
CO[C@@H]1CN(C)C(=O)c2ccc(NC(=O)C3CC3)cc2OC[C@H](C)N(C(=O)c2cnccn2)C[C@H]1C | 1.6 | / | -3.5 | / | -9.0
CO[C@@H](CN(C)Cc1ccc2c(c1)OCO2)[C@@H](C)CN(C(=O)Nc1ccc(F)cc1)[C@H](C)CO | -0.5 | / | 20.9* | / | 2.6
CCCC#Cc1ccc2c(c1)[C@H]1[C@H](CCN1S(=O)(=O)c1cn(C)cn1)[C@H](CO)N2 | -0.1 | / | 0.8 | / | /
CN(CC1CCCO1)S(=O)(=O)c1ccc(C(=O)Nc2nc(-c3ccccn3)cs2)cc1 (centres undefined) | / | -0.4 | / | / | 59.3*
C/C(=N/NC(=O)c1ccc(C)s1)c1cccc(NC(=O)c2ccoc2C)c1 | 4.6 | -27.8 | 17.4* | 2.0 | 9.9
CC1=C(C(=O)N(C)C)CC(CC(=O)NCC2CCCCC2)C(=O)N1CCC1=CCCCC1 (centres undefined) | 2.0 | / | -5.2 | / | /
O=C(CCN1C(=O)/C(=C/c2cccs2)SC1=S)NC1=NCCS1 | / | 106.3* | / | -2.1 | -1.6
O=c1c2c(n3nnnc3n1-c1ccccc1)-c1ccccc1CC21CCCC1 | / | 9.0 | / | -1.3 | -15.9
CCCC#Cc1ccc2c(c1)O[C@@H](CN(C)C(=O)COC)[C@@H](C)CN([C@H](C)CO)S2(=O)=O | -1.2 | / | -1.4 | / | -0.8
CCCC(=O)Nc1ccc(NCc2ccc(C)s2)cc1 | -3.2 | -11.3 | -7.0 | -1.9 | -2.7
Cc1ccc(Sc2ccc(/C=C3/C(=O)NN(c4ccccc4)C3=O)o2)cc1 | 23.6 | -16.3 | 8.4 | 10.6 | 0.3
Cc1ccc(C(=O)c2coc3cc([N+](=O)[O-])c(O)c([N+](=O)[O-])c23)cc1 | 48.4* | 8.6 | 1.0 | 35.5 | /
N#C[C@H]1[C@@H](c2ccc(-c3ccccc3F)cc2)[C@H](CO)N1C(=O)Cc1ccccc1 | 0.1 | / | 2.7 | / | 15.7
C[C@H](NC(=O)C[C@@H]1CC[C@H]2[C@@H](COC[C@@H](O)CN2Cc2ccc(C(F)(F)F)cc2)O1)c1ccccc1 | -0.6 | / | 16.6* | / | 2.6
O=C(NC1=C(Nc2ccc(Cl)cc2)C(=O)c2ccccc2C1=O)c1ccccc1 | 23.0 | -56.6 | -0.3 | 27.1 | 51.3*
O=C(NCC(c1ccco1)N1CCc2ccccc21)c1ccccc1 (centres undefined) | 51.6* | / | -3.5 | 14.3 | 2.8
CN(C)C(=O)c1ccc(-c2ccc([C@H]3[C@H](CO)N4CCCCN(CCC(F)(F)F)C[C@@H]34)cc2)cc1 | -5.5 | / | 33.1* | / | 4.7
SMILES | Casp6 inh | PfHsp90 yeast 2 | SIRT5 inh | NSD2 HMT inh | ARNT-TACC3 inh
O=S(=O)(O)c1cccc2cccc(Nc3ccccc3)c12 | 56.2* | 13.3 | 57.0* | 35.6 | 0.3
C[C@H]1COc2cc(NCCO)ccc2S(=O)(=O)N1 | 1.0 | / | 19.1* | / | /
CC1CCCCC1NC(=O)c1cc2c(=O)n3ccccc3nc2n1C (centres undefined) | 3.5 | -11.4 | -74.1 | -8.2 | -23.7
COc1ccc2c3c(n(C)c2c1)[C@@H](CO)N(C(=O)c1cnccn1)CC31CCN(C(=O)c2cnccn2)CC1 | / | / | -1.8 | / | /
COC(=O)[C@@]1(Cc2ccc(F)cc2)[C@H]2c3cc(C(=O)N4CCCC4)n(Cc4cc(F)cc5c4OCOC5)c3C[C@H]2CN1C(=O)c1ccccc1 | -1.9 | / | 22.3* | / | /
O=C(COc1ccc(S(=O)(=O)NC2CCCCC2)cc1Cl)NCc1ccc2c(c1)OCO2 | 40.4* | 39.1 | 0.5 | -0.1 | -5.0
O=C1CC2(CCCCC2)Oc2ccc(F)cc21 | / | -6.1 | / | / | 0.5
Cc1ccc(S(=O)(=O)Nc2cccc3c2O[C@@H](CN(C)C(=O)Nc2ccc(F)cc2)[C@H](C)CN([C@H](C)CO)C3=O)cc1 | 4.1 | / | 7.3 | / | -5.4
Cc1ccc(-n2nc3ccc(N)cc3n2)cc1 | / | 6.9 | / | 2.7 | /
Cc1ccc(S(=O)(=O)N(C)C[C@@H]2OCCCC[C@H](C)Oc3ccc(NS(=O)(=O)c4ccc(Cl)cc4)cc3C(=O)N([C@H](C)CO)C[C@H]2C)cc1 | 1.7 | / | 20.7* | / | -6.8
Cc1cccc(CN(C)C[C@@H]2OCc3cnnn3CCCC(=O)N([C@H](C)CO)C[C@@H]2C)c1 | -0.6 | / | 15.3* | / | -3.2
C[C@H]1CCCCO[C@@H](CN(C)C(=O)CCC(F)(F)F)[C@@H](C)CN([C@@H](C)CO)C(=O)c2cc(NS(C)(=O)=O)ccc2O1 | 1.2 | / | 4.5 | / | 2.6
Cc1ccc(C(=O)N2CCCC2)cc1S(=O)(=O)Nc1cccc(C)c1C | -2.0 | -14.4 | 26.2* | -4.5 | /
Cc1ccc(/C=C2\SC(=S)N(CC3CCCO3)C2=O)o1 (centres undefined) | 16.8 | 3.2 | 2.6 | 12.7 | 14.1
S=c1[nH]nc(-c2ccccn2)n1/N=C/c1cccs1 | -0.8 | -10.9 | -0.3 | 1.5 | 59.2*
O=C(c1ccccc1NS(=O)(=O)c1ccc([N+](=O)[O-])cc1[N+](=O)[O-])N1O[C@@H]2C=C[C@H]1C2 | 37.4* | -18.3 | -1.3 | / | 7.6
O=C1CCn2c1c(O)c1ccccc1c2=O | 95.1* | -26.4 | -0.9 | 25.9 | 51.7*
Cc1cccc2cccnc12 | -4.3 | 13.3 | / | / | /
C=C(C)C(=O)Nc1cccc(C2=NOC3(C2)C[C@H](C(N)=O)N(C(=O)c2ccccc2C(=O)c2ccccc2)C3)c1 (some centres undefined) | 63.0* | 1.8 | 2.3 | / | 0.1
O=C(C[C@H]1CC[C@@H](NC(=O)Nc2ccc(C(F)(F)F)cc2)[C@@H](CO)O1)NCc1ccccn1 | 1.2 | / | -1.3 | / | -7.0
C[C@H]1CN([C@@H](C)CO)C(=O)c2cccc(NS(C)(=O)=O)c2O[C@H]1CN(C)C(=O)Nc1ccc(F)cc1 | 0.2 | / | -2.0 | / | -4.9
COc1ccc(OC)c(S(=O)(=O)NCC(c2cccs2)N2CCc3ccccc3C2)c1 (centres undefined) | 72.0* | / | -4.1 | 0.6 | 3.0
CC1CC(C)CN(C(=O)COC(=O)C2CCN(S(=O)(=O)c3c(Cl)cccc3Cl)CC2)C1 (centres undefined) | 0.5 | -10.3 | 11.3 | -1.5 | 0.6
O=C(C[C@@H]1CC[C@H]2[C@@H](COC[C@@H](O)CN2C(=O)Nc2ccc(Cl)c(Cl)c2)O1)NCc1ccc(Cl)c(Cl)c1 | 0.0 | / | 15.5* | / | -3.1
Cc1ccccc1S(=O)(=O)N1CCCCN2[C@@H](CO)[C@H](c3ccc(-c4cccc(F)c4)cc3)[C@@H]2C1 | 0.3 | / | 18.4* | / | 11.9

Screens: PubChem BioAssay, Broad Institute
